Results on 9 molecules are retold here after PubChem BioAssay.

Assay [1] in a line: inhibitors of TNFa-induced NFkB p65 translocation, primary screen, imaging, HUVEC, MLSMR starter and 10KST1 sets (AID 438;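 active means inhibition above 20% together with a positive visual image hit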;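 further: compound added about 3h40 before a 20 min TNFalpha stimulation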;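 on inhibition: signal is the nuclear over cytoplasmic p65 intensity ratio per well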). As to conditions: HUVEC TNFa-induced p65 nuclear translocation; cell count: measured here: nuclei count (cytotoxicity indicator), at 2.08 µM; inhibition: at 2 µM, stronger effect = higher value, 0% TNFa-plus-vehicle, 100% no-TNFa wells.
The nature of assay [2]: inhibitors of mutant huntingtin aggregation, primary screen, imaging, exon1htt(103Q)mCFP cells, high-content imaging (AID 483;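 active means visual image review flags a hit and inhibition of aggregation exceeds 20%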;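 further: compound exposure lasted 3 days before fixation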;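 on nuclei count: percent of the per-plate median nuclei count of sample wells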). The conditions noted are these: exon1htt(103Q)mCFP cell line, aggregate imaging, at 2 µM; inhibition of aggregation: stronger effect = higher value; nuclei count: measured here: cell count, toxicity.
The nature of assay [3]: inhibitors of E-selectin induction by TNFa, primary screen, imaging, HUVEC, immunofluorescence, MLSMR starter and 10KST1 sets (AID 487).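 On inhibition: signal is fraction of cell area covered by stained E-selectin grains.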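 On nuclei count: 100% = median nuclei count of all wells on the same plate.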 The conditions noted are these: HUVEC TNFalpha-induced E-selectin immunofluorescence imaging, at 2 µM; inhibition: stronger effect = higher value; nuclei count: measured here: cell number, toxicity.
For assay [4], the target named is Voltage-gated potassium channel subunit beta-2 (Rattus norvegicus) (UniProt P62483). Nature of the assay: KvBeta enzyme negative modulators, primary screen, biochemical, NADPH fluorescence (AID 622;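 active means fluorescence slope higher than the sample average by over 3 SD, cut at about -0.22 in these data, passing the limit was not always enough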;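 further: slope of raw intensity against log time taken from 70 to 1610 s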). As to conditions: recombinant KvBeta, 4-cyanobenzaldehyde reduction, at 10 µM, stronger effect = higher value.
Voltage-gated potassium channel subunit beta-2 (Rattus norvegicus), sequence (P62483 whole entry, looked up): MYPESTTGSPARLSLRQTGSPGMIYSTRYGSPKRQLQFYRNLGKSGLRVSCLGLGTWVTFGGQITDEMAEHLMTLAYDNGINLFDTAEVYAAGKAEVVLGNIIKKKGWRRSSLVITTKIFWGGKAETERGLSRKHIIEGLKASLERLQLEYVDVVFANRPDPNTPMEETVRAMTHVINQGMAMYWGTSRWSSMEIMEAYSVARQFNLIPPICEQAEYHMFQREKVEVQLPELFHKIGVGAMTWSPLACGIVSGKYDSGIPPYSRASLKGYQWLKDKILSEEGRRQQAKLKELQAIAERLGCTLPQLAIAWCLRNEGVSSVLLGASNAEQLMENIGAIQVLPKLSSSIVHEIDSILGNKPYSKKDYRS
For assay [5] the target is unchanged. Nature of the assay: KvBeta positive modulators, primary screen, biochemical, NADPH fluorescence (AID 623;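 active means NADPH fluorescence slope more negative than the mean of all samples by about 3 SD, 99.7% confidence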;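 further: fluorescence intensity change per second fitted from 20 to 320 s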). As to conditions: Recombinant KvBeta, NADPH fluorescence decrease slope, 10 min; at 10 µM; stronger effect = lower value.
Assay [6] deals with Alpha-2C adrenergic receptor (Homo sapiens) (UniProt P18825). Nature of the assay: modulators of alpha2C/GIRK thallium flux, primary screen, cell-based, HEK293 alpha2C/GIRK1/2 (AID 624;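 active means fluorescence slope after compound addition differing from the mean of all screened samples at 99.7% confidence, in either direction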;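 further: slope of fluorescence ratio to pre-addition baseline per second over 15 to 24 s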). The conditions noted are these: thallium flux BTC fluorescence, at 10 µM, actives lie on both sides.
Alpha-2C adrenergic receptor (Homo sapiens), sequence (P18825 whole entry, looked up): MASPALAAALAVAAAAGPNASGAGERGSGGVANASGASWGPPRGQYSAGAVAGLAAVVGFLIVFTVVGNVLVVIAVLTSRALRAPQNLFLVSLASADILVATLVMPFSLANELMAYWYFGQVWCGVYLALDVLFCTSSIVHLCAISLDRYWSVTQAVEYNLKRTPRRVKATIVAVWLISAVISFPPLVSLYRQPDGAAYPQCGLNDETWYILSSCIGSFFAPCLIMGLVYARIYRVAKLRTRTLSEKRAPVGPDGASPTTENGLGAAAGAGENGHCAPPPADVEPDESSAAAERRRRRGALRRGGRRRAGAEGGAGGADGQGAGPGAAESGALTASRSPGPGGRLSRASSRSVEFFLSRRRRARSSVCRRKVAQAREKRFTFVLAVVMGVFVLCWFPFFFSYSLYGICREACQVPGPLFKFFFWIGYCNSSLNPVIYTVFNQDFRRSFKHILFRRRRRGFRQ
Assay [7] in a line: inhibitors of Sendai virus-induced IRF3 signaling, primary screen, TLR/RLR signaling modifier project, cell-based, Sendai virus stimulus, luciferase, 10K MLSCN set (AID 602276;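 active means inhibition at or above 50% at 10 µM; inactive means inhibition below 50%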;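 further: firefly luciferase from ISG56 promoter only with Renilla not read in this screen; 0% = Sendai virus plus DMSO and 100% = medium plus DMSO without virus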). As to conditions: HEK293 RL24 IRF3 luciferase reporter, at 10 µM, stronger effect = higher value. (In general: A reporter such as luciferase makes a cellular process visible.)
Assay [8] is described as follows: inhibitors of poly I:C-induced TLR3 signaling, primary screen, cell-based, poly I:C stimulus, luciferase, 10K MLSCN set (AID 602277;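 active means inhibition of the reporter signal at or above 50%; inactive means inhibition below 50%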). As to conditions: HEK293-TLR3 RL24 IRF3 luciferase reporter, at 10 µM, stronger effect = higher value.

The source made the active and inactive calls.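 How the source made its calls, unless noted: active means visually confirmed hit in the image check and inhibition above 20%; inconclusive means visually confirmed hit but inhibition not above 20%; inactive means no visual hit in the image check.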

Broadly, the inhibition is the relative decrease from the control value, in per cent.

In the case of `CC(C)C1C2=C(CC(C)(C)CC2=O)ON1c1ccccc1` (centres undefined), the cell count in assay [1] stood at 444. For the same molecule, the inhibition in assay [1] is 0.5% (inactive); in assay [3], -51.2% (inactive); in assay [7] it was 14.4% (inactive); in assay [8] it was 16.5% (inactive). For the same molecule, in assay [2], the inhibition of aggregation was 9.1% (inactive). Also, the figures for the nuclei count in assay [2] and in assay [3] were 86.8% and 115%, respectively. Moreover, the fluorescence slope in assay [4] is -0.476 (inactive). Moreover, the NADPH fluorescence slope in assay [5] is -4.4e-05 (inactive). For the same molecule, the slope in assay [6] is 0.0045 (inactive).
Take `O=C(C1CCCCC1)N1CCC(c2nc3c(nnn3Cc3c(F)cccc3Cl)c(=O)[nH]2)CC1`: in assay [1], the cell count turned out to be 413. The inhibition in assay [1] is -4.6% (inactive); in assay [3], -110% (inactive); in assay [7], 6.04% (inactive); in assay [8], 27% (inactive). Further, in assay [2], the inhibition of aggregation was -15.9% (inactive). Besides, the nuclei count in assay [2] was determined as 116%; in assay [3] it was 249%. Further, in assay [4], the fluorescence slope was -0.454 (inactive). Besides, the NADPH fluorescence slope in assay [5] was -0.000123 (inactive). Moreover, in assay [6], the slope is 0.00666 (inactive).
`CC(C)OC(=O)c1ccc(OC(=O)c2cccnc2)cc1`: the cell count in assay [1] turned out to be 424. For the same molecule, the inhibition in assay [1] is 3.3% (inactive); in assay [3], 12.1% (inactive); in assay [7], -2.15% (inactive); in assay [8], -5.2% (inactive). The inhibition of aggregation in assay [2] is -5.5% (inactive). The nuclei count in assay [2] turned out to be 107%; in assay [3] it was 104%. Further, the fluorescence slope in assay [4] is -0.429 (inactive). Further, the NADPH fluorescence slope in assay [5] was -6.3e-05 (inactive). Moreover, the slope in assay [6] is 0.00544 (inactive).
Regarding `CCCCS(=O)(=O)NC1=NCN(CCOC(=O)c2ccccc2)CN1`, the cell count in assay [1] was determined as 305. The inhibition in assay [1] is 0.8% (inactive); in assay [3] it was -50.4% (inactive); in assay [7] it was 13.9% (inactive); in assay [8], 20.7% (inactive). The inhibition of aggregation in assay [2] is 5.7% (inactive). For the same molecule, the nuclei count is 116% in assay [2] and 112% in assay [3]. In addition, the fluorescence slope in assay [4] is -0.496 (inactive). In assay [5], the NADPH fluorescence slope is -4.1e-05 (inactive). Also, the slope in assay [6] is 0.0043 (inactive).
`c1cnc2c(SCc3ccc(-c4nnco4)cc3)cccc2c1`: in assay [1], the cell count was determined as 431. In addition, the inhibition was 11.7% (inactive) in assay [1], -23.1% (inactive) in assay [3], -53.9% (inactive) in assay [7] and -92.3% (inactive) in assay [8]. Also, in assay [2], the inhibition of aggregation is -3.7% (inactive). The figures for the nuclei count in assay [2] and in assay [3] were 100% and 107%, respectively. In addition, the fluorescence slope in assay [4] is -0.586 (inactive). In addition, the NADPH fluorescence slope in assay [5] was -4.6e-06 (inactive). Besides, the slope in assay [6] was 0.00482 (inactive).
Turning to `CCOc1ccccc1CNC(=O)CCN1C(=O)COc2ccccc21`, in assay [1], the cell count turned out to be 630. In addition, the inhibition was -1.8% (inactive) in assay [1], -71.5% (inactive) in assay [3], 12.2% (inactive) in assay [7] and 2.75% (inactive) in assay [8]. Also, the inhibition of aggregation in assay [2] is -12.2% (inactive). In addition, the nuclei count was 47.7% in assay [2] and 94.5% in assay [3]. For the same molecule, the fluorescence slope in assay [4] was -0.379 (inactive). In addition, the NADPH fluorescence slope in assay [5] is -2.3e-05 (inactive). In addition, the slope in assay [6] is 0.00611 (inactive).
On to `CCOc1ncccc1C(=O)OCC(=O)N1CC(=O)Nc2ccccc21`, for which, in assay [1], the cell count worked out at 371. The inhibition in assay [1] was 2.2% (inactive); in assay [3], -9.8% (inactive); in assay [7], 7.28% (inactive); in assay [8] it was 22.7% (inactive). Further, in assay [2], the inhibition of aggregation is -21.8% (inactive). The figures for the nuclei count in assay [2] and in assay [3] were 102% and 111%, respectively. Moreover, the fluorescence slope in assay [4] is -0.486 (inactive). The NADPH fluorescence slope in assay [5] was 3.8e-06 (inactive). The slope in assay [6] is 0.00558 (inactive).
For `CN(C)c1ccc(NC(=O)c2ccncc2)c2ccccc12`, in assay [1], the cell count stood at 315. Besides, the inhibition in assay [1] was 2.7% (inactive); in assay [3] it was -88.6% (inactive); in assay [7], 15.4% (inactive); in assay [8], 12% (inactive). In assay [2], the inhibition of aggregation is 6.2% (inactive). The nuclei count turned out to be 94.4% in assay [2] and 105% in assay [3]. Moreover, in assay [4], the fluorescence slope was -0.316 (inactive). In addition, the NADPH fluorescence slope in assay [5] is -5.4e-05 (inactive). Also, the slope in assay [6] was 0.00482 (inactive).
Consider `O=C1CCCC2=C1C1(CCCC1)N=C(Nc1nc3ccccc3s1)N2`, for which the cell count in assay [1] stood at 687. The inhibition in assay [1] is -4.4% (inactive); in assay [3] it was -39.4% (inactive); in assay [7], 10.1% (inactive); in assay [8], 2.82% (inactive). Also, the inhibition of aggregation in assay [2] is -42.8% (inactive). Also, the nuclei count is 139% in assay [2] and 117% in assay [3]. The fluorescence slope in assay [4] is -0.257 (inactive). Moreover, the NADPH fluorescence slope in assay [5] was -9.3e-06 (inactive). Further, the slope in assay [6] was 0.00377 (inactive).
